{"source": "the supplement of paper PMC8728848", "binders": {"B1": {"name": "PEB4 (Campylobacter jejuni), A1VYV6 (protein)", "chain": "MKKFSLVAAALIAGVALNVNAATVATVNGKSISDAEVSEFFAPMLRGQDFKTLPDNQKKALIQQYIMQDLILQDAKKQNLEKDPLYTKELDRAKDAILVNVYQEKILNTIKIDAAKVKAFYDQNKDKYVKPARVQAKHILVATEKEAKDIINELKGLKGKELDAKFSELAKEKSIDPGSKNQGGELGWFDQSTMVKPFTDAAFALKNGTITTTPVKTNFGYHVILKENSQAKGQIKFDEVKQGIENGLKFEEFKKVINQKGQDLLNSAKVEYK"}}, "assay_in_all_cases": "glycan array binding signal (z-score within array); higher = stronger binding", "conditions_in_all_cases": "glycan notation: IUPAC condensed, linker removed", "key": {"[1]": {"biological_target": "Fuc(a1-2)Gal6S(b1-4)Glc6S", "procedure,_shortened": "(§1)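 The Consortium for Functional Glycomics database supplied 3228 glycan arrays, of which those lacking an available protein sequence were dropped. The binding signal, a within-array Z-score, was averaged across arrays of the same protein sequence and across linkers. Negative scores can be read as non-binding.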"}, "Fuc(a1-2)[Gal(a1-3)]Gal": {"biological_target": "Fuc(a1-2)[Gal(a1-3)]Gal", "procedure,_shortened": "as §1"}, "[2]": {"biological_target": "Fuc(a1-3)[Gal(b1-4)]GlcNAc", "procedure,_shortened": "as §1"}, "[3]": {"biological_target": "Gal(a1-3)Gal(b1-3)[Fuc(a1-4)]GlcNAc(b1-2)Man(a1-3)[Gal(a1-3)Gal(b1-3)[Fuc(a1-4)]GlcNAc(b1-2)Man(a1-6)]Man(b1-4)GlcNAc(b1-4)GlcNAc", "procedure,_shortened": "as §1"}, "[4]": {"biological_target": "Gal(a1-3)Gal(b1-4)[Fuc(a1-3)]GlcNAc(b1-2)Man(a1-3)[Gal(a1-3)Gal(b1-4)[Fuc(a1-3)]GlcNAc(b1-2)Man(a1-6)]Man(b1-4)GlcNAc(b1-4)GlcNAc", "procedure,_shortened": "as §1"}, "[5]": {"biological_target": "Gal(b1-3)GlcNAc(a1-6)Gal(b1-4)GlcNAc", "procedure,_shortened": "as §1"}, "[6]": {"biological_target": "Gal(b1-3)[Fuc(a1-4)]GlcNAc(b1-3)Gal(b1-3)[Fuc(a1-4)]GlcNAc", "procedure,_shortened": "as §1"}, "[7]": {"biological_target": "Gal(b1-4)GalNAc(b1-3)[Fuc(a1-2)]Gal(b1-4)GlcNAc", "procedure,_shortened": "as §1"}, "Gal(b1-4)GlcNAc": {"biological_target": "Gal(b1-4)GlcNAc", "procedure,_shortened": "as §1"}, "[8]": {"biological_target": "Gal(b1-4)GlcNAc(b1-2)Man(a1-3)Man(b1-4)GlcNAc(b1-4)GlcNAc", "procedure,_shortened": "as §1"}, "[9]": {"biological_target": "Gal(b1-4)GlcNAc(b1-2)[Gal(b1-4)GlcNAc(b1-4)]Man(a1-3)[Gal(b1-4)GlcNAc(b1-2)Man(a1-6)]Man(b1-4)GlcNAc(b1-4)GlcNAc", "procedure,_shortened": "as §1"}, "GlcA(b1-3)GlcNAc": {"biological_target": "GlcA(b1-3)GlcNAc", "procedure,_shortened": "as §1"}, "[10]": {"biological_target": "GlcNAc(a1-4)Gal(b1-4)GlcNAc(b1-3)Gal(b1-4)[Fuc(a1-3)]GlcNAc(b1-3)Gal(b1-4)[Fuc(a1-3)]GlcNAc", "procedure,_shortened": "as §1"}, "[11]": {"biological_target": "Man(a1-2)Man(a1-2)Man(a1-3)Man", "procedure,_shortened": "as §1"}, "[12]": {"biological_target": "Man(a1-2)Man(a1-6)[Man(a1-3)]Man(a1-6)[Man(a1-2)Man(a1-2)Man(a1-3)]Man(b1-4)GlcNAc(b1-4)GlcNAc", "procedure,_shortened": "as §1"}, "[13]": {"biological_target": "Man(a1-3)[Man(a1-6)]Man(a1-6)[Man(a1-3)]Man(b1-4)GlcNAc(b1-4)GlcNAc", "procedure,_shortened": "as §1"}, "[14]": {"biological_target": "Neu5Ac(a2-3)Gal(b1-4)[Fuc(a1-3)]GlcNAc(b1-3)GalNAc", "procedure,_shortened": "as §1"}, "[15]": {"biological_target": "Neu5Ac(a2-3)Gal6S(b1-4)GlcNAc", "procedure,_shortened": "as §1"}, "[16]": {"biological_target": "Neu5Ac(a2-3)Gal6S(b1-4)[Fuc(a1-3)]GlcNAc", "procedure,_shortened": "as §1"}, "[17]": {"biological_target": "Neu5Ac(a2-3)[GalNAc(b1-4)]Gal(b1-4)Glc", "procedure,_shortened": "as §1"}, "Neu5Ac(a2-6)Gal": {"biological_target": "Neu5Ac(a2-6)Gal", "procedure,_shortened": "as §1"}, "[18]": {"biological_target": "Neu5Ac(a2-6)Gal(b1-4)GlcNAc(b1-3)Gal(b1-4)GlcNAc", "procedure,_shortened": "as §1"}, "[19]": {"biological_target": "Neu5Ac(a2-6)Gal(b1-4)GlcNAc(b1-3)Gal(b1-4)[Fuc(a1-3)]GlcNAc(b1-3)Gal(b1-4)[Fuc(a1-3)]GlcNAc", "procedure,_shortened": "as §1"}, "[20]": {"biological_target": "Neu5Ac(a2-6)GlcNAc(b1-4)GlcNAc", "procedure,_shortened": "as §1"}, "[21]": {"biological_target": "Neu5Ac(a2-8)Neu5Ac(a2-3)Gal(b1-4)Glc", "procedure,_shortened": "as §1"}, "[22]": {"biological_target": "Neu5Ac9Ac(a2-3)Gal(b1-4)GlcNAc", "procedure,_shortened": "as §1"}}, "note": "The sample as a whole holds a higher share of the strongest signals than the screen did.", "data": [{"binder": "B1", "values": [{"measurement": "glycan array binding signal (z-score)", "setting": "[1]", "value": 0.571}, {"measurement": "glycan array binding signal (z-score)", "setting": "Fuc(a1-2)[Gal(a1-3)]Gal", "value": -0.517}, {"measurement": "glycan array binding signal (z-score)", "setting": "[2]", "value": -0.387}, {"measurement": "glycan array binding signal (z-score)", "setting": "[3]", "value": 3.83}, {"measurement": "glycan array binding signal (z-score)", "setting": "[4]", "value": 2.12}, {"measurement": "glycan array binding signal (z-score)", "setting": "[5]", "value": 2.54}, {"measurement": "glycan array binding signal (z-score)", "setting": "[6]", "value": 2.99}, {"measurement": "glycan array binding signal (z-score)", "setting": "[7]", "value": -0.25}, {"measurement": "glycan array binding signal (z-score)", "setting": "Gal(b1-4)GlcNAc", "value": -0.852}, {"measurement": "glycan array binding signal (z-score)", "setting": "[8]", "value": -0.258}, {"measurement": "glycan array binding signal (z-score)", "setting": "[9]", "value": 2.58}, {"measurement": "glycan array binding signal (z-score)", "setting": "GlcA(b1-3)GlcNAc", "value": 0.752}, {"measurement": "glycan array binding signal (z-score)", "setting": "[10]", "value": 4.35}, {"measurement": "glycan array binding signal (z-score)", "setting": "[11]", "value": 2.37}, {"measurement": "glycan array binding signal (z-score)", "setting": "[12]", "value": 0.969}, {"measurement": "glycan array binding signal (z-score)", "setting": "[13]", "value": -0.553}, {"measurement": "glycan array binding signal (z-score)", "setting": "[14]", "value": 5.24}, {"measurement": "glycan array binding signal (z-score)", "setting": "[15]", "value": 1.6}, {"measurement": "glycan array binding signal (z-score)", "setting": "[16]", "value": 2.8}, {"measurement": "glycan array binding signal (z-score)", "setting": "[17]", "value": -1.19}, {"measurement": "glycan array binding signal (z-score)", "setting": "Neu5Ac(a2-6)Gal", "value": 0.075}, {"measurement": "glycan array binding signal (z-score)", "setting": "[18]", "value": -0.672}, {"measurement": "glycan array binding signal (z-score)", "setting": "[19]", "value": -0.544}, {"measurement": "glycan array binding signal (z-score)", "setting": "[20]", "value": -0.701}, {"measurement": "glycan array binding signal (z-score)", "setting": "[21]", "value": -0.705}, {"measurement": "glycan array binding signal (z-score)", "setting": "[22]", "value": -1.05}]}]}
